ELG1 DNA repair = ELG1-dependent DNA repair inhibition; Potency, µM (series often up to 46.1 µM), for inactives: top-dose activity change, negative = inhibition, usual class: inhibitors; AID 504467; HEK293T ELG1-luciferase reporter, luminescence, 16 h; DNA damage induced by 5-fluorouridine; hit rate 2.3% among 330,000; further: potency means the concentration at half of the fitted maximal effect; nearly all actives have a fitted effect of over 55% in size
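Luminescence from the luciferase reporter, measured 30 min after ONE-Glo reagent at room temperature, was the read-out. Beforehand, 2,000 cells per well were exposed for 16 hr at 37 °C to 5-fluorouridine together with compound or vehicle.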
TDP1 cell noCPT = qHTS for Inhibitors of human tyrosyl-DNA phosphodiesterase 1 (TDP1): qHTS in cells in absence of CPT; DT40 Tdp1-/- hTDP1 cells, no CPT, ATP luminescence, 48 h; Potency, µM (doses to about 46.2 µM), for inactives: top-dose activity change, negative = growth inhibition, most hits filed as inhibitors; hit rate 15% among 420,000; further: potency means the concentration at half of the fitted maximal effect; nearly all actives have a fitted effect of over 55% in size
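Compound effects on proliferation are scored in DT40 Tdp1-/-;hTDP1 cells in the absence of CPT. ATP levels (CellTiter-Glo luminescence) are recorded after a ≥48 hr, 37 °C incubation.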
TDP1 cell CPT = DT40-hTDP1 cell growth loss with CPT; hit rate 12% among 420,000; AID 686979; Potency, µM (highest dose often 46.2 µM), inactives show top-dose activity change, negative = growth inhibition, most hits filed as inhibitors; chicken DT40 Tdp1-/-;hTDP1 cells + 20 nM CPT, ATP luminescence, 48 h; further: potency means the concentration at half of the fitted maximal effect; nearly all actives have a fitted effect of over 55% in size
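Cell growth measured by CellTiter-Glo luminescence after a minimum 48 h, 37 C compound exposure with 20 nM CPT in Tdp1-knockout DT40 cells stably expressing hTDP1, seeded 400/well; qHTS titration format.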
IL-1B inflam inh = inflammasome signaling inhibition, IL-1 beta readout. THP-1 LPS/ATP IL-1B secretion, AlphaLISA, 16 h; active compounds read low. activity change, % at 57.5 µM. hit rate 4.7% among 360,000. AID 743279; in the data active means activity change below about -50%; inconclusive means mostly about -30% to -49%
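THP-1 cells pretreated 1 hr with compounds (up to 57.5 uM final), then stimulated with LPS (250 ng/mL final) plus ATP (1.25 mM final); secreted IL-1B measured by AlphaLISA after 16 hr, decreased signal indicating inhibition.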
HT1080 IDH1KD tx = HT-1080 IDH1 knockdown cell toxicity (counter line); HT-1080 IDH1 knockdown viability, ATP luminescence, 48 h; Potency, µM (highest dose often 46.1 µM), for the others: at the top dose activity, negative = toxicity, hits mostly cytotoxic; hit rate 2% among 360,000; AID 686971;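 further: potency means the concentration at half of the fitted maximal effect; 0% = DMSO wells and -100% = cell-free medium wells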
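Knockdown cells (IDH1KD HT-1080) received compounds 2 h after plating at 750 cells/well and were kept 48 h at 37 °C in 5% FBS RPMI. A CellTiter-Glo luminescence read gave % activity for curve fitting.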
HT1080-NT tox = kills 2HG-producing HT-1080-NT fibrosarcoma cells | HT-1080-NT fibrosarcoma viability, CellTiter-Glo ATP luminescence, 48 h | hit rate 1.6% among 360,000 | Potency, µM (series often up to 46.1 µM), for the others: at the top dose activity, negative = less viability, actives largely listed as cytotoxic;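 further: NT is the 2HG producing partner of a matched IDH1 knockdown line; potency means the concentration at half of the fitted maximal effect; 0% = DMSO-treated cells and -100% = media-only wells without cells; nearly all actives have a fitted effect of over 55% in size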
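Read-out is CellTiter-Glo luminescence after 10 minutes at room temperature, following 48 hours' compound treatment of HT-1080-NT cells (750 cells/well, RPMI, 5% FBS, 37 degrees C).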
Active calls of the source: *; ? = inconclusive; nt = no result given; ! = not confirmed by another sample; [ ] = dose if it differs, or a comment. Rows were chosen to be rich in hits. Some 19% of all compounds tested hit in one or more screens of this group. Unless noted, the call rests on the fitted dose curve; in most records, active means well fitted curve in the direction sought with a large enough effect; inconclusive means small, poorly fitted or top-dose-only effect, or another doubt; inactive means no such curve, though single readings can be large; an effect the other way counts as inactive or inconclusive. Unless noted, on the % scale 0 is the no-effect control and ±100 the full control effect.

SMILES	ELG1 DNA repair	TDP1 cell noCPT	TDP1 cell CPT	IL-1B inflam inh	HT1080 IDH1KD tx	HT1080-NT tox
Cc1ccc(NC(=O)CSc2nc3ccccc3c(=O)n2CCC(=O)NC2CCCCC2)cc1C	nt	-5%	-14%	nt	nt	nt
CCn1cc(C(=O)NCc2ccccc2OC)c(=O)c2cc(S(=O)(=O)N(C)C)ccc21	?	?	?	0	0%	-5%
Cc1ccc(C)c(CN2C(=O)c3ccccc3S(=O)(=O)c3ccc(C(=O)NCc4ccccc4)cc32)c1	nt	-17%	20%	nt	nt	nt
COc1ccc(N2CCN(C(=O)C(=O)c3cc(OC)c4ccccc4c3)CC2)cc1	nt	21µM*	23µM*	-2	?	-6%
COc1ccc(C(=O)Nc2cccc(OC(=O)c3ccco3)c2)cc1	?	2%	6%	-4	-3%	-4%
CCOc1ccc2[nH]c(=O)c(CN(CCCN3CCOCC3)C(=O)Nc3ccc(F)cc3)cc2c1	nt	11%	-2%	-1	-2%	-2%
O=C(Nc1cc(F)ccc1F)C1CCCN(c2ncnc3c2nc2n3CCCCC2)C1 (stereo not drawn)	?	13µM*	15µM*	16	2%	-1%
Cc1cc(Nc2ccc([N+](=O)[O-])cc2)c2ccccc2n1	7%	18µM*	16µM*	-80*	?	?
CN1CCCC1CCOC(C)(c1ccccc1)c1ccc(Cl)cc1 (stereo not drawn)	nt	16µM*	?	?	?	16µM*
O=C(c1cccc(C(F)(F)F)c1)N1CCOC12CCN(c1ncc(C(F)(F)F)cc1Cl)CC2	nt	23µM*	23µM*	?	-1%	-6%
CN(C)c1ccc(/C=C/c2ccc3cc(N)ccc3n2)cc1	nt	3.2µM*	7.1µM*	nt	nt	nt
CC(OC(=O)CCNS(=O)(=O)c1ccccc1)C(=O)Nc1ccc(S(=O)(=O)N2CCCCC2)cc1 (stereo not drawn)	nt	-27%	?	10	?	-6%
Cc1cc(NC(=O)c2cc(-c3ccncc3)nc3c(C)cccc23)no1	9.2µM*	2.9µM*	4.1µM*	37	3.7µM*	5.8µM*
CCNS(=O)(=O)c1ccc(CCC(=O)Nc2ccc3c(c2)OCCO3)cc1	7%	13%	25%	-17	5%	3%
COc1cccc(/C=N/Nc2nc3ccccc3[nH]2)c1OC	?	-27%	7%	-12	13%	14%
COc1ccc(S(=O)(=O)N2CC=C(C(=O)Nc3ccc(NC(C)=O)cc3)CC2)cc1	-6%	0%	13%	0	6%	-5%
Cc1nnsc1C(=O)NC1CCCc2c1cnn2-c1ccccc1F (stereo not drawn)	?	18µM*	10µM*	4	-11%	?
CC1=C(c2ccc(C)cc2)S(=O)(=O)N=C1N1CCN(c2ccccc2)CC1	nt	-13%	-12%	nt	nt	nt
C[C@]12CCC(=O)C=C1C=C[C@@H]1[C@@H]2CC[C@@]2(C)[C@H]1CC[C@@]21CCC(=O)O1	-14%	15µM*!	?	0	-3%	-2%
Cc1nc(N2CCCCC2)sc1C(=O)c1ccc(SCCO)c([N+](=O)[O-])c1	18µM*	18µM*	?	-54*	-18%	-12%
COc1ccc(OCCNc2c([N+](=O)[O-])c(=O)oc3ccccc23)cc1	-3%	?	-3%	11	-1%	0%
CN(C)c1ccc(/C=C\C=C/c2ccnc3ccccc23)cc1	nt	0.1µM*	0.079µM*	nt	nt	nt
O=C(Nc1ccc(C(=O)N2CCOCC2)cc1)c1ccccc1Cl	nt	2%	30%	?	-3%	2%
O=C(NC(=S)N1CCN(c2ccc([N+](=O)[O-])cc2)CC1)c1ccccc1F	-16%	21µM*	?	-10	23%	5%
O=S1(=O)N[C@H](Cc2ccccc2)COc2cc(N3CC[C@H](O)C3)ccc21	nt	?	?	28	-24%	-15%
SMILES	ELG1 DNA repair	TDP1 cell noCPT	TDP1 cell CPT	IL-1B inflam inh	HT1080 IDH1KD tx	HT1080-NT tox
COc1cc(OC)c(NC(=O)c2ccoc2C)cc1Cl	12%	?	15µM*	24	?	1%
CC(C)[C@H](NC(=O)c1ccccc1Cl)C(=O)OCC(=O)N1CCCCC1	?	-17%	14%	6	-2%	-2%
O=C(/C=C/c1ccc(Cl)cc1Cl)OCC(=O)N1CCCC1	?	-21%	-19%	-8	0%	5%
COc1cc(OC)cc(C(=O)Nc2cccc(-c3ccc4nncn4n3)c2)c1	-18%	nt	nt	nt	nt	nt
CCCSC1=NC2(CCN(C(=O)NC3CCCCC3)CC2)N=C1c1ccc(OC)cc1	nt	23µM*	23µM*	nt	nt	nt
CC(O)(COc1ccccc1)c1ccc2c(c1)CN(Cc1ccccn1)CCO2 (stereo not drawn)	nt	-20%	-1%[9.04 µM]	nt	nt	nt
O=C(Nc1ccccc1Br)c1ccccc1-c1ccccc1	-11%	6.5µM*	5.8µM*	13	?	?
Cc1ccc(C)c(CSC2=NCCN2S(=O)(=O)c2ccccc2)c1	-8%	16µM*	18µM*	-16	-3%	-3%
Cc1ccccc1NC(=O)Cc1nc(COC(=O)c2cccc([N+](=O)[O-])c2)cs1	?	-7%	-15%	0	5%	5%
CCCc1cc(=O)n2[nH]c(NC(=O)c3ccccc3Cl)nc2n1	nt	-7%	-14%	nt	nt	nt
COc1ccc(-n2c(-c3ccccc3)c[n+]3c2CCC3)cc1	?	2.3µM*	2.1µM*	?	-27%	?
CN(C)c1ncc2nc(-c3cc(F)cc(F)c3)c(=O)n(-c3ccccc3)c2n1	nt	12%	9%	nt	nt	nt
Brc1ccc(/C=N/Nc2ncnc3c2cnn3Cc2ccccc2)cc1	5%	15µM*	18µM*	-11	16%	18%
CCN(Cc1ccccc1)C(=O)CN1C(=O)COc2ccc(S(=O)(=O)N3CCCCCC3)cc21	0%	23µM*	21µM*	0	-13%	-19%
COc1ccc(CCNC(=O)c2cc3c(=O)n4ccccc4nc3n(Cc3ccco3)c2=N)cc1OC	3%	13µM*	21µM*	2	9%	14%
O=C(NCc1ccc(Cl)cc1)c1ccc(-c2ccc(F)c(F)c2)c2ccoc12	nt	?	?	nt	-2%	-5%
O=[N+]([O-])c1cc(-c2nc(-c3ccccc3)no2)ccc1N1CCN(c2ccccc2)CC1	nt	?	-18%	nt	nt	nt
CN1CCN(C(=O)c2cnn(-c3ccc(F)cc3F)c2C2CCN(C(=O)OC(C)(C)C)CC2)CC1	nt	4%	10%	nt	nt	nt

Screening results as filed in PubChem BioAssay.
